Measurements from publication PMC12529666, “Dysregulation of AGO2-miRNA dynamics underlies the AGO2-associated Lessel–Kreienkamp syndrome”.
Changes are numbered by the printed parent chain.

B1: GTGTTCCG (ssRNA)
RNA 1: GAGUUCUACAGUCCGACGAUCCCAACGUGUUCCGCACCUGGAAUUCUCGGGUGCCAA
RNA 2: UGGAGUGUGACAAUGGUGUUUG
DNA 1: GATCGTCGGACTGTAGAACTC
DNA 2: TTGGCACCCGAGAATTCCA
modifications: constant regions annealed to DNA blockers; guide miR-122 5' phosphate
B2: ATATTTCG (ssRNA)
RNA 1: B1 RNA 1 with G27A, G29A, C32U
RNA 2: UGGAGUGUGACAAUGGUGUUUG
DNA 1: GATCGTCGGACTGTAGAACTC
DNA 2: TTGGCACCCGAGAATTCCA
modifications: constant regions annealed to DNA blockers; guide miR-122 5' phosphate
B3: ACATCTCG (ssRNA)
RNA 1: B1 RNA 1 with G27A, U28C, G29A, U31C, C32U
RNA 2: UGGAGUGUGACAAUGGUGUUUG
DNA 1: GATCGTCGGACTGTAGAACTC
DNA 2: TTGGCACCCGAGAATTCCA
modifications: constant regions annealed to DNA blockers; guide miR-122 5' phosphate
B4: ATACCCCG (ssRNA)
RNA 1: B1 RNA 1 with G27A, G29A, U30C, U31C
RNA 2: UGGAGUGUGACAAUGGUGUUUG
DNA 1: GATCGTCGGACTGTAGAACTC
DNA 2: TTGGCACCCGAGAATTCCA
modifications: constant regions annealed to DNA blockers; guide miR-122 5' phosphate
B5: ATGTTCTG (ssRNA)
RNA 1: B1 RNA 1 with G27A, C33U
RNA 2: UGGAGUGUGACAAUGGUGUUUG
DNA 1: GATCGTCGGACTGTAGAACTC
DNA 2: TTGGCACCCGAGAATTCCA
modifications: constant regions annealed to DNA blockers; guide miR-122 5' phosphate
B6: ATATTTTG (ssRNA)
RNA 1: B1 RNA 1 with G27A, G29A, C32U, C33U
RNA 2: UGGAGUGUGACAAUGGUGUUUG
DNA 1: GATCGTCGGACTGTAGAACTC
DNA 2: TTGGCACCCGAGAATTCCA
modifications: constant regions annealed to DNA blockers; guide miR-122 5' phosphate
B7: GTACCTTA (ssRNA)
RNA 1: B1 RNA 1 with G29A, U30C, U31C, C32U, C33U, G34A
RNA 2: UGGAGUGUGACAAUGGUGUUUG
DNA 1: GATCGTCGGACTGTAGAACTC
DNA 2: TTGGCACCCGAGAATTCCA
modifications: constant regions annealed to DNA blockers; guide miR-122 5' phosphate
B8: ACGCCCCG (ssRNA)
RNA 1: B1 RNA 1 with G27A, U28C, U30C, U31C
RNA 2: UGGAGUGUGACAAUGGUGUUUG
DNA 1: GATCGTCGGACTGTAGAACTC
DNA 2: TTGGCACCCGAGAATTCCA
modifications: constant regions annealed to DNA blockers; guide miR-122 5' phosphate
B9: ATGCCCTG (ssRNA)
RNA 1: B1 RNA 1 with G27A, U30C, U31C, C33U
RNA 2: UGGAGUGUGACAAUGGUGUUUG
DNA 1: GATCGTCGGACTGTAGAACTC
DNA 2: TTGGCACCCGAGAATTCCA
modifications: constant regions annealed to DNA blockers; guide miR-122 5' phosphate
B10: ATACCTTA (ssRNA)
RNA 1: B1 RNA 1 with G27A, G29A, U30C, U31C, C32U, C33U, G34A
RNA 2: UGGAGUGUGACAAUGGUGUUUG
DNA 1: GATCGTCGGACTGTAGAACTC
DNA 2: TTGGCACCCGAGAATTCCA
modifications: constant regions annealed to DNA blockers; guide miR-122 5' phosphate
B11: GCGTCTCG (ssRNA)
RNA 1: B1 RNA 1 with U28C, U31C, C32U
RNA 2: UGGAGUGUGACAAUGGUGUUUG
DNA 1: GATCGTCGGACTGTAGAACTC
DNA 2: TTGGCACCCGAGAATTCCA
modifications: constant regions annealed to DNA blockers; guide miR-122 5' phosphate
B12: ATATCCTG (ssRNA)
RNA 1: B1 RNA 1 with G27A, G29A, U31C, C33U
RNA 2: UGGAGUGUGACAAUGGUGUUUG
DNA 1: GATCGTCGGACTGTAGAACTC
DNA 2: TTGGCACCCGAGAATTCCA
modifications: constant regions annealed to DNA blockers; guide miR-122 5' phosphate
B13: ATACCTTG (ssRNA)
RNA 1: B1 RNA 1 with G27A, G29A, U30C, U31C, C32U, C33U
RNA 2: UGGAGUGUGACAAUGGUGUUUG
DNA 1: GATCGTCGGACTGTAGAACTC
DNA 2: TTGGCACCCGAGAATTCCA
modifications: constant regions annealed to DNA blockers; guide miR-122 5' phosphate
B14: ATGTCTTG (ssRNA)
RNA 1: B1 RNA 1 with G27A, U31C, C32U, C33U
RNA 2: UGGAGUGUGACAAUGGUGUUUG
DNA 1: GATCGTCGGACTGTAGAACTC
DNA 2: TTGGCACCCGAGAATTCCA
modifications: constant regions annealed to DNA blockers; guide miR-122 5' phosphate
B15: GTGTCCTG (ssRNA)
RNA 1: B1 RNA 1 with U31C, C33U
RNA 2: UGGAGUGUGACAAUGGUGUUUG
DNA 1: GATCGTCGGACTGTAGAACTC
DNA 2: TTGGCACCCGAGAATTCCA
modifications: constant regions annealed to DNA blockers; guide miR-122 5' phosphate
B16: GTATCTTA (ssRNA)
RNA 1: B1 RNA 1 with G29A, U31C, C32U, C33U, G34A
RNA 2: UGGAGUGUGACAAUGGUGUUUG
DNA 1: GATCGTCGGACTGTAGAACTC
DNA 2: TTGGCACCCGAGAATTCCA
modifications: constant regions annealed to DNA blockers; guide miR-122 5' phosphate
B17: GTATCTCG (ssRNA)
RNA 1: B1 RNA 1 with G29A, U31C, C32U
RNA 2: UGGAGUGUGACAAUGGUGUUUG
DNA 1: GATCGTCGGACTGTAGAACTC
DNA 2: TTGGCACCCGAGAATTCCA
modifications: constant regions annealed to DNA blockers; guide miR-122 5' phosphate
B18: ATGCCTCG (ssRNA)
RNA 1: B1 RNA 1 with G27A, U30C, U31C, C32U
RNA 2: UGGAGUGUGACAAUGGUGUUUG
DNA 1: GATCGTCGGACTGTAGAACTC
DNA 2: TTGGCACCCGAGAATTCCA
modifications: constant regions annealed to DNA blockers; guide miR-122 5' phosphate
B19: GCGTTTTG (ssRNA)
RNA 1: B1 RNA 1 with U28C, C32U, C33U
RNA 2: UGGAGUGUGACAAUGGUGUUUG
DNA 1: GATCGTCGGACTGTAGAACTC
DNA 2: TTGGCACCCGAGAATTCCA
modifications: constant regions annealed to DNA blockers; guide miR-122 5' phosphate
B20: GTATCCCG (ssRNA)
RNA 1: B1 RNA 1 with G29A, U31C
RNA 2: UGGAGUGUGACAAUGGUGUUUG
DNA 1: GATCGTCGGACTGTAGAACTC
DNA 2: TTGGCACCCGAGAATTCCA
modifications: constant regions annealed to DNA blockers; guide miR-122 5' phosphate
B21: GTGTTCTG (ssRNA)
RNA 1: B1 RNA 1 with C33U
RNA 2: UGGAGUGUGACAAUGGUGUUUG
DNA 1: GATCGTCGGACTGTAGAACTC
DNA 2: TTGGCACCCGAGAATTCCA
modifications: constant regions annealed to DNA blockers; guide miR-122 5' phosphate
B22: GCGTTCTG (ssRNA)
RNA 1: B1 RNA 1 with U28C, C33U
RNA 2: UGGAGUGUGACAAUGGUGUUUG
DNA 1: GATCGTCGGACTGTAGAACTC
DNA 2: TTGGCACCCGAGAATTCCA
modifications: constant regions annealed to DNA blockers; guide miR-122 5' phosphate
B23: GCATCCTG (ssRNA)
RNA 1: B1 RNA 1 with U28C, G29A, U31C, C33U
RNA 2: UGGAGUGUGACAAUGGUGUUUG
DNA 1: GATCGTCGGACTGTAGAACTC
DNA 2: TTGGCACCCGAGAATTCCA
modifications: constant regions annealed to DNA blockers; guide miR-122 5' phosphate

Columns and labels:
Experiment in all cases: RNA Bind-n-Seq (nitrocellulose filter binding and sequencing); miR-122 guide loaded in AGO2; 60 min incubation; 30 mM Tris pH 8.0, 100 mM potassium acetate, 2 mM magnesium acetate, 0.5 mM TCEP, 0.005% NP-40, 0.01 mg/ml yeast tRNA; 3 nM AGO2-miR-122, 100 nM RNA library; 60; high values mean tight binding
Conditions in all cases: protein: recombinant; tags: His6 (N-terminal, pFastBac HTA)
AGO2 L192P = AGO2 L192P (Homo sapiens, UniProt Q9UKV8 1-859, L192P;S387D;S824A;S828D;S831D;S834A)
In short: (§1)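 His-tagged AGO2 was expressed in Sf9 insect cells by baculovirus, loaded with a synthetic guide RNA, and purified by Ni-NTA and a biotinylated capture oligo. Bound RNA was extracted, reverse-transcribed, barcode-amplified and Illumina-sequenced. Fold enrichment is each sequence's read fraction divided by its input-library read fraction.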

AGO2 A367P = AGO2 A367P (Homo sapiens, UniProt Q9UKV8 1-859, A367P;S387D;S824A;S828D;S831D;S834A)
In short: as §1

AGO2 T357M = AGO2 T357M (Homo sapiens, UniProt Q9UKV8 1-859, T357M;S387D;S824A;S828D;S831D;S834A)
In short: as §1

AGO2 L192P, sequence (Q9UKV8 whole entry L192P/S387D/S824A/S828D/S831D/S834A): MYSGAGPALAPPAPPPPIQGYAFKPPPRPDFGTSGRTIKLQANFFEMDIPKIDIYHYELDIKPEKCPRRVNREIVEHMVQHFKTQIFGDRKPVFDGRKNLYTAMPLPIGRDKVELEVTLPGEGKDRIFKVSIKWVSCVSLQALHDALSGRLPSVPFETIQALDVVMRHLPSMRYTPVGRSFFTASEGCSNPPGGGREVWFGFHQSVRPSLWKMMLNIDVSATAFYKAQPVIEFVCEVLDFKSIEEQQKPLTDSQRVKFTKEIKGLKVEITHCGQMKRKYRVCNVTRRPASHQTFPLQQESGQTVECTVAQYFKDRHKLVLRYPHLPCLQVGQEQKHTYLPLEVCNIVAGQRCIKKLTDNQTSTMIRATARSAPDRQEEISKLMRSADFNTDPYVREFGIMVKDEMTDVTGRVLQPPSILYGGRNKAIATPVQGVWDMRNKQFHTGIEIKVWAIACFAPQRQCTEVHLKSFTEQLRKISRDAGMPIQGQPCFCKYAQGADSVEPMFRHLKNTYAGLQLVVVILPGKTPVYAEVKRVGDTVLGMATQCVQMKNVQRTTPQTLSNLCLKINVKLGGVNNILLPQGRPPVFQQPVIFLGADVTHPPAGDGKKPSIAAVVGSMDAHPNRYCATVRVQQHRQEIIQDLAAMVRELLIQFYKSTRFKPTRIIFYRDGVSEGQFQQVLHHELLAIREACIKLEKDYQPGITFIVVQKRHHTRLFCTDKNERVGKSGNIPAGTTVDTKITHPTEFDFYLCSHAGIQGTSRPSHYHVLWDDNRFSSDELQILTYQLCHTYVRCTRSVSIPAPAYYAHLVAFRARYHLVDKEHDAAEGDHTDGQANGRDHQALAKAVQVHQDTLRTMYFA
AGO2 A367P, sequence (Q9UKV8 whole entry A367P/S387D/S824A/S828D/S831D/S834A): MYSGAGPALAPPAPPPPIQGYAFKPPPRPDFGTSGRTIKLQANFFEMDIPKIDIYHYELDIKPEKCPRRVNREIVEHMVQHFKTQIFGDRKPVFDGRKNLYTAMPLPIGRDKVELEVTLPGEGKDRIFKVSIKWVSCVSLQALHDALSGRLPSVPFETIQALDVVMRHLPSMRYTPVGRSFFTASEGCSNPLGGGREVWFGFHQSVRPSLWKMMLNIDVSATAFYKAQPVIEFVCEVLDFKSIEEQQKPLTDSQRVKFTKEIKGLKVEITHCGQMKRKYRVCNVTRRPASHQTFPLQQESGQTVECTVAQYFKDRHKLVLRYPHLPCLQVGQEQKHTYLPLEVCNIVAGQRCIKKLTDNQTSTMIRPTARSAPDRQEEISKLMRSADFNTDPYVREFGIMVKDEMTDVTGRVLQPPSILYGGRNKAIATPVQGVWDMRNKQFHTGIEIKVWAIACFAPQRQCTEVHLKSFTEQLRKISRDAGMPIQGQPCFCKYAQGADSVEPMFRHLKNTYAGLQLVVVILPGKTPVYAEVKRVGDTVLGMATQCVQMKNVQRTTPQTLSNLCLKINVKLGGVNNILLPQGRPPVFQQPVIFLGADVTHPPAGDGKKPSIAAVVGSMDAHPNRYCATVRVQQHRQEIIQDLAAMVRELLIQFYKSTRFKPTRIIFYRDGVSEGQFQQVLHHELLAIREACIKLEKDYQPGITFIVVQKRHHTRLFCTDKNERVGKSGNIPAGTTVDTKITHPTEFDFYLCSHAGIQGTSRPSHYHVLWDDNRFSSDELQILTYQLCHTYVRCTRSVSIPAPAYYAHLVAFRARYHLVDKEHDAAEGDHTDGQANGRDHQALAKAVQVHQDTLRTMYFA
AGO2 T357M, sequence (Q9UKV8 whole entry T357M/S387D/S824A/S828D/S831D/S834A): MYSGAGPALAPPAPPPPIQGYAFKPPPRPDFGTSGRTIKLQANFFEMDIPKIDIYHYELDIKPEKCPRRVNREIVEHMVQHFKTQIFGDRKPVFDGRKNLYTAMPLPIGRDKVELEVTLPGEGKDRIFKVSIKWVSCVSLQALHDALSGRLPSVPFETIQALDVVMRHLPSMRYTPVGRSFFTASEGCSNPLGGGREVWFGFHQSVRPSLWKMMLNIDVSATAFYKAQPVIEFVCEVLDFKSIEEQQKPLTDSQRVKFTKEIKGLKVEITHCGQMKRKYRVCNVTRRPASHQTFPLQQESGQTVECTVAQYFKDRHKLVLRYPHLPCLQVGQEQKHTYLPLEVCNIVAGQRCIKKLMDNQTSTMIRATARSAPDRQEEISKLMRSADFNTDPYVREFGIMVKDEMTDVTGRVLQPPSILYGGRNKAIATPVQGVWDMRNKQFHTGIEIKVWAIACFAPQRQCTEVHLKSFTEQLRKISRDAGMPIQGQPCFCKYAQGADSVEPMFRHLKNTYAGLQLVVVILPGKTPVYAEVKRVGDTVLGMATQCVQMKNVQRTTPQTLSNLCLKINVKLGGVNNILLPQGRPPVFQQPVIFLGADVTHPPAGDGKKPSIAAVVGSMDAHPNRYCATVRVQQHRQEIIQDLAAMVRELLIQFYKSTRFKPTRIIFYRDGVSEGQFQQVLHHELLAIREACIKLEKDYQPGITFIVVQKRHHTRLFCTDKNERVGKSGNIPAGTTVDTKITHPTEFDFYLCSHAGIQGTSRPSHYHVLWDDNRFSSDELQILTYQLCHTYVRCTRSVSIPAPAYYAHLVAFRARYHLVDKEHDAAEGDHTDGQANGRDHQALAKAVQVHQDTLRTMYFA

| Binder | binding signal (AGO2 L192P) | binding signal (AGO2 A367P) | binding signal (AGO2 T357M) |
| --- | --- | --- | --- |
| B1 | 0.408 fold enrichment over input | 0.144 fold enrichment over input | 0.544 fold enrichment over input |
| B2 | 0.414 fold enrichment over input | 0.135 fold enrichment over input | 0.6 fold enrichment over input |
| B3 | 0.347 fold enrichment over input | 0.134 fold enrichment over input | 0.37 fold enrichment over input |
| B4 | 0.382 fold enrichment over input | 0.14 fold enrichment over input | 0.471 fold enrichment over input |
| B5 | 0.362 fold enrichment over input | 0.132 fold enrichment over input | 0.487 fold enrichment over input |
| B6 | 0.369 fold enrichment over input | 0.149 fold enrichment over input | 0.584 fold enrichment over input |
| B7 | 0.445 fold enrichment over input | 0.167 fold enrichment over input | 0.599 fold enrichment over input |
| B8 | 0.391 fold enrichment over input | 0.155 fold enrichment over input | 0.524 fold enrichment over input |
| B9 | 0.377 fold enrichment over input | 0.137 fold enrichment over input | 0.463 fold enrichment over input |
| B10 | 0.475 fold enrichment over input | 0.166 fold enrichment over input | 0.561 fold enrichment over input |
| B11 | 0.345 fold enrichment over input | 0.138 fold enrichment over input | 0.498 fold enrichment over input |
| B12 | 0.349 fold enrichment over input | – | 0.475 fold enrichment over input |
| B13 | 0.418 fold enrichment over input | 0.125 fold enrichment over input | 0.573 fold enrichment over input |
| B14 | 0.357 fold enrichment over input | 0.128 fold enrichment over input | 0.449 fold enrichment over input |
| B15 | 0.335 fold enrichment over input | 0.124 fold enrichment over input | 0.452 fold enrichment over input |
| B16 | 0.457 fold enrichment over input | 0.174 fold enrichment over input | 0.596 fold enrichment over input |
| B17 | 0.333 fold enrichment over input | 0.128 fold enrichment over input | 0.424 fold enrichment over input |
| B18 | 0.34 fold enrichment over input | 0.134 fold enrichment over input | 0.474 fold enrichment over input |
| B19 | 0.362 fold enrichment over input | 0.136 fold enrichment over input | 0.536 fold enrichment over input |
| B20 | 0.354 fold enrichment over input | 0.122 fold enrichment over input | 0.399 fold enrichment over input |
| B21 | 0.352 fold enrichment over input | 0.132 fold enrichment over input | 0.47 fold enrichment over input |
| B22 | 0.348 fold enrichment over input | 0.135 fold enrichment over input | 0.496 fold enrichment over input |
| B23 | 0.336 fold enrichment over input | 0.13 fold enrichment over input | 0.437 fold enrichment over input |
